Rev-erbA mod = modulators of Rev-erb alpha DNA binding, primary screen, biochemical, FITC-DNA, fluorescence polarization, uHTS. Rev-erbα–FITC-DNA binding, 90 min. 370,000 tested, 0.79% active. activity, % at 10 µM. Nuclear receptor subfamily 1 group D member 1 (Homo sapiens), P20393. AID 1259318, 2017;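 active means activity above about 14%, limit read from the data; passing the limit was not always enough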
SKN-1 block = suppressors of acrylamide-induced Pgst-4::GFP reporter in worms, primary screen, SKN-1 inhibitor project, whole organism, uHTS, GFP/RFP fluorescence ratio, strain VP596; C. elegans VP596 Pgst-4::GFP/RFP ratio, 24 h; inhibition, % at 21.8 µM; 360,000 tested, 0.49% active;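 active means interference check ratio from 0.5 to 1.5 plus GFP to RFP signal ratio inhibition reaching or exceeding a fixed threshold, cut at about 30% in these data, passing the limit was not always enough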
PG9 binder = binders of HIV-1 gp120 antibody PG9, primary screen, biochemical, TR-FRET | HIV-1 gp120 / PG9 antibody interaction | TR-FRET gp120-PG9 antibody binding | inhibition, % at 6.7 µM | 360,000 tested, 0.43% active; in the data active means inhibition above about 8.5%
RAM network inh = inhibitors of the yeast RAM network, primary screen, dse1pr::URA3 reporter, 5-FOA selection. S. cerevisiae dse1pr::URA3 reporter, 5-FOA growth OD615, 2 d; analog-sensitive cbk1-as2 kinase mutant strain. inhibition, % at 50 µM. 190,000 tested, 1.8% active. AID 868, 2007;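 active means inhibition above a set limit, 3 SD over mean compound inhibition, cut at about 8.4% in these data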;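 further: inhibition rescues growth on 5-FOA so higher OD means more RAM inhibition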
EP2 modulator = EP2 receptor modulators, cAMP readout, primary screen, cell-based, HTRF cAMP, PGE2 stimulation; Prostaglandin E2 receptor EP2 subtype (Homo sapiens), P43116; EP2-expressing cells, cAMP HTRF FRET, PGE2 co-stimulation; induction, % at 25 µM; 260,000 tested, 0.83% active;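 active means compounds whose cAMP rise, as percent of the full-agonist control response, exceeds 60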;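 further: rat C6 glioma line stably carrying human EP2 under a CMV promoter; the protocol text gives 20 µM as final concentration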
PGE2 EP2 inh = human EP2 receptor antagonists, primary screen, TR-FRET cAMP, C6 glioma cells. C6 glioma cells expressing human EP2; cells stimulated with saturating PGE2. inhibition, % at 25 µM. 260,000 tested, 0.52% active. AID 1422, 2008;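 active means percent inhibition above 40 after rounding to a whole number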;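 further: rat C6 glioma host cells with rolipram phosphodiesterase inhibitor present; the protocol text gives 20 µM as final concentration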
Numbers stand for hits; – = inactive; · = not tested or not shown; ! = not active in a repeat. Compounds with a hit are over-represented: about 2.9% of the library has one in this group of screens.

SMILES	Rev-erbA mod	SKN-1 block	PG9 binder	RAM network inh	EP2 modulator	PGE2 EP2 inh
CCCn1c(SCC(=O)Nc2cc(C)ccc2OC)nc2c1c(=O)n(C)c(=O)n2C	·	·	·	·	–	–
c1ccc2sc(-c3ccncc3)nc2c1	–	39	–	·	–	–
CCOC(=O)c1cc(-c2ccc(Cl)cc2)nc2onc(C)c12	·	·	·	9.8	–	·
Brc1ccsc1-c1csc(-c2ccncc2)n1	–	40	–	·	·	·
FC(F)(F)c1cccc(Sc2nc(-c3ccccc3)nnc2C(F)(F)F)c1	–	–	–	8.6	–	–
O=C(Nc1ccc(C(=O)N2CCOCC2)cc1)c1cc2nc(-c3ccco3)cc(C(F)(F)F)n2n1	·	·	·	·	–	–
O=C(CSc1nnc(Nc2ccccc2F)s1)Nc1cccc(S(=O)(=O)N2CCCCC2)c1	–	–	–	10	–	–
CCCOc1ccc(/C(O)=C2/C(=O)C(=O)N(c3cc(C)on3)C2c2ccc(C(=O)OC)cc2)cc1 (configuration not stated)	–	40	–	11	–	–
Cn1c(=O)[nH]c(=O)c2c1nc(NCCCO)n2Cc1ccccc1Cl	·	·	·	·	–	–
O=C(CSCc1cnn(-c2ccccc2)c1-n1cccc1)NCc1ccc2c(c1)OCO2	–	–	–	11	–	–
Nc1c(S(=O)(=O)c2cccs2)c2nc3ccccc3nc2n1CCc1ccccc1	–	·	–	–	–	·
CCn1nc(C)c(Br)c1C(=O)Sc1ccccc1Cl	–	–	–	·	68	–
N#Cc1c(C(F)(F)F)cc(-c2ccc(F)cc2)nc1SCC(=O)O	–	–	–	–	–	–
CCOC(=O)c1c(-c2ccc(OC)cc2)oc2ccc(OCC(N)=O)cc12	–	–	–	·	·	·
CC(NC(=O)c1cc(COc2ccccc2)on1)c1nccs1 (configuration not stated)	–	35	–	·	·	·
O=C(O)c1ccccc1Cc1nc2cc(Cl)ccc2c(=O)[nH]1	–	–	–	8.6	–	–
Cc1[nH]c2ccc(CNC(=O)C3CCN(c4nc5ccccc5n4C)CC3)cc2c1C	·	·	·	·	–	·
CC(=O)c1c(C)[nH]c(C(=O)COC(=O)COc2ccccc2)c1C	–	–	–	·	·	·
Cc1ccc(C(=O)NCCSC2CCCCC2)cc1S(=O)(=O)Nc1ccccc1	–	–	–	11	–	–
CS(=O)(=O)c1cncnc1C1CCCN(C(=O)Cc2cccc(Cl)c2)C1 (configuration not stated)	·	·	·	·	–	·
CSc1nc(Oc2ccc(Cl)cc2)c2sccc2n1	–	–	–	–	64	–
O=c1n(Cc2ccccc2)c2cc(Cl)cnc2n1Cc1ccccc1	–	–	–	–	62	–
Cc1ccc(Nc2nnc(SCc3cc(=O)n4cc(C)ccc4n3)s2)cc1	–	–	–	11	–	–
Cc1ccc(N=Nc2c(O)c3ccccc3[nH]c2=O)c(S(=O)(=O)N(C)C)c1	·	·	·	·	–	48!
CC(C)(C)C1(O)CC(C(F)(F)F)=NN1C(=O)c1cccnc1 (configuration not stated)	·	·	·	·	–	–
SMILES	Rev-erbA mod	SKN-1 block	PG9 binder	RAM network inh	EP2 modulator	PGE2 EP2 inh
FC(F)(F)c1ccccc1Cc1c(-c2ccccc2)nc2ccc(Br)cn12	–	48	–	·	·	·
Brc1ccc(-c2noc(COc3ccc4c(c3)CCC4)n2)o1	–	–	–	–	–	–
O=C(O)CCCC(=O)Nc1ccc(Oc2ncnc3cc(Cl)ccc23)nc1	–	–	–	·	–	–
COc1ccccc1CN1Cc2cc3cc(C)ccc3nc2OCC1=O	·	·	·	·	–	·
Cn1c2ccccc2c(=O)c2cc(C#Cc3ccccn3)ccc21	–	–	–	·	·	·
CC(C)(C)C(=O)CSc1nc2ncc(Br)cc2[nH]1	–	–	–	–	–	–
